As a reminder, the residual activity is the signal under treatment as a percentage of the control signal.

These results are taken from ChEMBL document CHEMBL2218924, “A broad activity screen in support of a chemogenomic map for kinase signalling research and drug discovery” (Biochem J, 2013).

Experiment [1] deals with RAF proto-oncogene serine/threonine-protein kinase (Homo sapiens) (UniProt P04049). The conditions noted are these: at 1 µM.
For experiment [2], the target named is Mast/stem cell growth factor receptor Kit (Homo sapiens) (UniProt P10721). The conditions noted are these: at 1 µM.
For experiment [3] the target is unchanged. The conditions noted are these: at 10 µM.

RAF proto-oncogene serine/threonine-protein kinase (Homo sapiens), sequence (P04049 whole entry): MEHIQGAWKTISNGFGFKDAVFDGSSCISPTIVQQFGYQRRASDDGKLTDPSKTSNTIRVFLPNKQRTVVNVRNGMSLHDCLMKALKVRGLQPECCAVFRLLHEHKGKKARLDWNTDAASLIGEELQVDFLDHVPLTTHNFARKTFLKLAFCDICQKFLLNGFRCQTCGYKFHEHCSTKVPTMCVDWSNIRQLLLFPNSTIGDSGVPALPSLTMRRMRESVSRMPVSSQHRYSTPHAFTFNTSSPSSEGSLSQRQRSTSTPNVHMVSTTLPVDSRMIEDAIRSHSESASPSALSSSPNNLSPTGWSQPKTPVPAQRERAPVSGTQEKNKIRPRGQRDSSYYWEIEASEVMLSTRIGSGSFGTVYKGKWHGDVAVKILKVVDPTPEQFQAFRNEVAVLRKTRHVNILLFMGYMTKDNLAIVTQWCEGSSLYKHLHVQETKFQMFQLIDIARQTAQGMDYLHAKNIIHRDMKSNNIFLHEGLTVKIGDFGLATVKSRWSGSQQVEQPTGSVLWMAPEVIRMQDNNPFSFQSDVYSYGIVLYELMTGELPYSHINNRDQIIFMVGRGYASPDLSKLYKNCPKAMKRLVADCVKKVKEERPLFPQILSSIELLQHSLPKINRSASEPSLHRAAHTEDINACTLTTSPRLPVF
Mast/stem cell growth factor receptor Kit (Homo sapiens), sequence (P10721 whole entry): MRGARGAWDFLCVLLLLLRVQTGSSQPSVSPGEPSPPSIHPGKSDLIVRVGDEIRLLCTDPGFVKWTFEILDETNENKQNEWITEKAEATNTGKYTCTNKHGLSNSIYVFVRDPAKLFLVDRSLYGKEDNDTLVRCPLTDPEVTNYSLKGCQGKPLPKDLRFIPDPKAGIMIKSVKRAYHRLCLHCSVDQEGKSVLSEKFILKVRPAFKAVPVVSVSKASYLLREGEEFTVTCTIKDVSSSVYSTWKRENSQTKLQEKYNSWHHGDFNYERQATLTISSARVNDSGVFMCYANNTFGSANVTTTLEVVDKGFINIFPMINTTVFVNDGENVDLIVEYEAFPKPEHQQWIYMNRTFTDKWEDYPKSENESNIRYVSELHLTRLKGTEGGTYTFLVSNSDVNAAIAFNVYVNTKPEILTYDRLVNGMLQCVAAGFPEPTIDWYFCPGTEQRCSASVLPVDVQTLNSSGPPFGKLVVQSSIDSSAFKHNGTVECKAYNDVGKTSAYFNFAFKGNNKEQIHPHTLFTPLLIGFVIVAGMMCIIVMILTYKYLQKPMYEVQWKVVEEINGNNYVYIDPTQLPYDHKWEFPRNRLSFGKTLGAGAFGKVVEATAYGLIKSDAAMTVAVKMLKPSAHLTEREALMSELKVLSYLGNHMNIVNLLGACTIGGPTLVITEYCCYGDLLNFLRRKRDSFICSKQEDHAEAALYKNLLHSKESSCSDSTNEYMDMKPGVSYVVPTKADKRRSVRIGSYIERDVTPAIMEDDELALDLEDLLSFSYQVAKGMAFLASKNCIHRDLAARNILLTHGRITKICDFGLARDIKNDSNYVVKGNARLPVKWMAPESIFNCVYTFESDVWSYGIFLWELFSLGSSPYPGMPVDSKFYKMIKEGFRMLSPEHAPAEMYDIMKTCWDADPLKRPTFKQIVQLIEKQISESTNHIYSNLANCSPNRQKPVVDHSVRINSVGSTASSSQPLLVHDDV

For the compound `CC(C)(C)c1cc(C=C(C#N)C#N)cc(Br)c1O`, the residual activity in experiment [1] came to 99%; in experiment [2] it was 113%; in experiment [3], 102%.
For `CN[C@@H]1C[C@H]2O[C@@](C)([C@@H]1OC)n1c3ccccc3c3c4c(c5c6ccccc6n2c5c31)C(=O)NC4`, the residual activity in experiment [1] was found to be 109%.
